Experimental data from PubChem BioAssay (NCATS).
Inconclusive results are not listed. The source made the active and inactive calls. Calls come from the whole dose curve; as a rule, active = well fitted cell-killing curve with a large enough effect; inconclusive = small, poorly fitted or top-dose-only effect, or effect the other way; inactive = flat fitted curve, though single readings scatter.

Key:
Assay in all cases: Primary qHTS to identify gynecologic anti-cancer compounds using libraries of approved drugs and bioactive compounds (AID 1345084); note: nearly all actives have a fitted effect of over 55% in size
Settings in all cases: Gynecologic cancer cell panel viability, ATPlite luminescence, 48 h; series mostly up to 57.5 µM
OV90 = test system: OV90
Procedure, shortened: (§1)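 Cells, 1,000 per well, were allowed to settle for 16 h at 37 C before compound addition. Five concentrations were tested for 48 h, and viability was read by ATPlite luminescence after 15 min at room temperature.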

PA-1 = test system: PA-1
Procedure, shortened: as §1

SKOV3 = test system: SKOV3
Procedure, shortened: as §1

Tov-21-G = test system: Tov-21-G
Procedure, shortened: as §1

Tov112D = test system: Tov112D
Procedure, shortened: as §1

Measured: Potency

O=C(C1CC1)N1CC[C@@H](Cc2n[nH]c(=O)n2-c2ccc(-c3ccc4occc4c3)cc2)C1
inactive: all assays above

COc1ncc(-c2ccc3c(Nc4cc(Oc5cc(F)cc(F)c5)cc(C(=O)O)c4)c(S(=O)(=O)NC4CC4)cnc3c2)c(OC)n1
inactive: all assays above

CN1CC[C@@H](NC(=O)Nc2ccc(C#N)cc2)C[C@@H]1c1nc2ccccc2[nH]1
inactive: all assays above

C=C1C[C@]23C[C@H]1CC[C@H]2[C@@]12C=C[C@H](O)[C@@](C)(C(=O)O1)[C@H]2[C@@H]3C(=O)O
inactive: all assays above

COc1cc2c(cc1O)C1(Cc3ccc4c(c3C1=O)OCO4)N(C)CC2 (stereo not given)
inactive: all assays above

COC(=O)[C@H](CC1C=NC=N1)NCC12CC3CC(CC(C3)C1)C2 (stereo not given in full)
inactive: all assays above

NC(=O)c1ccc(OCC2NC(=O)C3CCCN3C2=O)cc1 (stereo not given)
inactive: all assays above

CCC1CC2C(C)=CC3CCCCC3C2(C)C2(OC(=O)C(C)(O)OC2=O)O1 (stereo not given)
inactive: all assays above

c1ccc(Cc2ncc3c(n2)CCNCC3)cc1
inactive: all assays above

NS(=O)(=O)NCCNc1nonc1C(=Nc1ccc(F)c(Br)c1)NO
inactive: all assays above
